The record followed here is PubChem BioAssay.

The test system of assay [1] is Wnt5a (protein binding on small-molecule microarray). Briefly: small molecules binding Wnt5a protein – biophysical, small-molecule microarray, 635/667 nm fluorescence, primary screen (AID 1142).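 Further: fluorescence read at 667 nm with signal to noise per printed feature.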 The conditions noted are these: 635 nm fluorescence, higher = more signal.
Assay [2] is described as follows: ATP-based viability of Huh7 replicon cells – cell-based, CellTiter-Glo luminescence, basal, 48 h, cytotoxicity control for HCV replication inhibitor project, primary screen (AID 1143).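 Further: Huh7 hepatoma cells carrying a hepatitis C replication reporter with no stimulus; test concentration not given here.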 As to conditions: higher = more signal, called active from +8 up or from −8 down. A general note: Replicon systems follow genome replication, usually without infectious particles.
Assay [3] can be described thus: Pseudomonas biofilm growth suppression – PAO1 strain, BacTiter-Glo luminescence, LB-PBS, primary screen (AID 1144). The conditions noted are these: P. aeruginosa PAO1 biofilm, 12 h, higher = more signal.
Assay [4] is described as follows: basal CRE-LacZ reporter activity in PC12 – cell-based, unstimulated, primary screen (AID 1145). The conditions noted are these: no forskolin, luminescence, 4.5 h, higher = more signal, called active from +8 up or from −8 down.
Assay [5] is described as follows: forskolin-driven CRE-LacZ activity in PC12 – cell-based, CRE-LacZ reporter, forskolin-stimulated, primary screen (AID 1146).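 Further: PC12 cells with 6xCRE LacZ reporter stimulated by forskolin 10 µM; beta-galactosidase reporter signal reflecting CREB driven transcription.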 As to conditions: luminescence, 4.5 h, higher = more signal, called active from +8 up or from −8 down.
In assay [6] the target is Streptavidin (Streptomyces avidinii) (UniProt P22629). Kind of assay: compounds binding control protein streptavidin – biophysical, small-molecule microarray, 635/667 nm fluorescence, artefact control for SMM compound annotation, primary screen (AID 1147).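 Further: signal reflects streptavidin binding to arrayed compounds as a control protein.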 As to conditions: higher = more signal.
Streptavidin (Streptomyces avidinii), sequence (P22629 whole entry, looked up): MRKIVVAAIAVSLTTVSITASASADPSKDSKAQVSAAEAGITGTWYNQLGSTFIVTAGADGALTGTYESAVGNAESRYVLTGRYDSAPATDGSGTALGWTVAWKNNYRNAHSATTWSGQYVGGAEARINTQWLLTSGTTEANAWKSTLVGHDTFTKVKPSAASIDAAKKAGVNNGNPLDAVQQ
The nature of assay [7]: probe aInhba binding on compound microarray – biochemical, small-molecule microarray, 635/667 nm fluorescence, primary screen (AID 1148).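 Further: score merges 667nm spot fluorescence with signal-to-noise for antibody binding to printed compounds.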 The conditions noted are these: higher = more signal.
Assay [8] concerns the target Torsin-1A (Homo sapiens) (UniProt O14656). Kind of assay: TOR1A wild-type binding on microarray – cell lysate, small-molecule microarray, lysate, 635/667 nm, primary screen (AID 1149). As to conditions: COS7 hTOR1A-WT lysate, 635 nm fluorescence, higher = more signal.
For assay [9] the target is unchanged. Briefly: torsin A mutant lysate binding on microarrays – cell lysate, small-molecule microarray, COS7 lysate, 635/667 nm fluorescence, primary screen (AID 1150).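 Further: score pools 667 nm emission and signal to noise measuring lysate protein binding.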 As to conditions: COS7 hTOR1A mutant lysate, 635 nm fluorescence, higher = more signal.
Assay [10] has as its system Sonic hedgehog protein (Shh). Kind of assay: Sonic hedgehog microarray binding compounds – biochemical, small-molecule microarray, 635/667 nm fluorescence, primary screen (AID 1151).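 Further: Shh protein binding to compounds spotted on small-molecule microarray slides; score combines spot fluorescence intensity with signal-to-noise across triplicate slides.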 As to conditions: 635 nm fluorescence, higher = more signal.

The source made the active and inactive calls. Unless noted, how the calls were made is not given here.

Torsin-1A (Homo sapiens), sequence (O14656 whole entry, looked up): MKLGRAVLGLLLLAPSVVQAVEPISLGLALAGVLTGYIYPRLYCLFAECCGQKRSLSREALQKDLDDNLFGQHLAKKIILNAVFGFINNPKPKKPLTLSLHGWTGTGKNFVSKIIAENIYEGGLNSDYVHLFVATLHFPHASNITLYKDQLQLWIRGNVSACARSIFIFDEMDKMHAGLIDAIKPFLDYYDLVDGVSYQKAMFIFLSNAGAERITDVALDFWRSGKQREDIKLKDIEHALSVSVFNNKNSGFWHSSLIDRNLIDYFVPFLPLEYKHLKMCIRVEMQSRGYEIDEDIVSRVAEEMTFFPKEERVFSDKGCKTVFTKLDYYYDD

For `CN1C(=O)C2C=CC(C(O)c3ccccn3)N(N(c3ccccc3)c3ccccc3)C2C1=O` (stereo not given), the composite z-score in [1] was 0.485; in assay [6] it was -0.0902; in [7], 0.167; with Torsin-1A (Homo sapiens) [8], 0.678; in the assay with Torsin-1A (Homo sapiens) [9], 0.291; in assay [10] it was 0.424. Further, the z-score is 0.346 (inactive) in [2], -1.26 (inactive) in [3], 0.0569 (inactive) in assay [4] and -0.164 (inactive) in assay [5].

In the case of `COCCOC(=O)N1C(=O)[C@@]2(c3cc(C#Cc4ccc(OC)cc4)ccc31)[C@H](C(=O)Nc1nc3ccccc3s1)[C@H]1C(=O)O[C@H](c3ccccc3)[C@H](c3ccccc3)N1[C@@H]2c1ccc(O)cc1`, the composite z-score stood at 0.472 in assay [1]; 0.768 in [6]; 0.266 in [7]; 0.198 with Torsin-1A (Homo sapiens) [8]; 0.811 with Torsin-1A (Homo sapiens) [9]; 1.91 in [10]. Moreover, the z-score in assay [2] is -3.43 (inactive); in [3], -1.8 (inactive); in assay [4], -1.83 (inactive); in assay [5] it was 0.673 (inactive).

With `COC(=O)c1ccc([C@H](NC(=O)c2ccco2)[C@]2(C)C[C@H]2C2CCCCC2)cc1`, the composite z-score in [1] is 0.0108; in assay [6], 0.689; in assay [7], 0.0659; with Torsin-1A (Homo sapiens) [8], -2.21; with Torsin-1A (Homo sapiens) [9] it was -0.568; in assay [10], -1.21. Besides, the z-score in assay [2] was -2.84 (inactive); in assay [3], -0.635 (inactive); in [4] it was -0.368 (inactive); in assay [5], 0.898 (inactive).

For `CC(=O)NCCCC[C@@H]1NC(=O)[C@@H]2C[C@H](C(=O)NCCCC[N+](C)(C)C)[C@H](c3ccc(O)cc3)N2C1=O`, the composite z-score in assay [1] was 0.522; in assay [6], -0.146; in assay [7], 0.242; in the assay with Torsin-1A (Homo sapiens) [8], 0.804; in the assay with Torsin-1A (Homo sapiens) [9] it was 0.547; in assay [10] it was 2.24. The z-score is -2.24 (inactive) in [2], -0.279 (inactive) in [3], -0.122 (inactive) in assay [4] and -0.528 (inactive) in assay [5].

Consider `CCCCC(=C=CC[C@@H](O)c1ccccc1OCCO)C[C@@H](O)COCc1ccccc1`, for which the composite z-score is -0.027 in [1]; -0.385 in assay [6]; 0.257 in [7]; -0.745 with Torsin-1A (Homo sapiens) [8]; -0.592 in the assay with Torsin-1A (Homo sapiens) [9]; 0.697 in assay [10]. For the same compound, the z-score in assay [2] was -2.16 (inactive); in assay [3], -0.631 (inactive); in [4], 17.1 (active); in assay [5], -0.749 (inactive).

Regarding `CN(C)CCCCNC(=O)[C@@H]1C[C@@H]2C(=O)N[C@@H](Cc3ccccc3)C(=O)N2[C@@H]1c1cccc(OCCO)c1`, the composite z-score in [1] was 1.2; in assay [6] it was -0.351; in assay [7], 0.0543; in the assay with Torsin-1A (Homo sapiens) [8] it was 0.75; with Torsin-1A (Homo sapiens) [9], 1.54; in [10], 1.55. Besides, the z-score in assay [2] is -1.6 (inactive); in [3], -0.133 (inactive); in assay [4] it was 0.431 (inactive); in [5], -0.903 (inactive).

`CCOC(=O)C1CCCCN1` (stereo not given): the composite z-score in assay [1] amounted to 0.781; in assay [6] it was 0.412; in assay [7], 0.705; with Torsin-1A (Homo sapiens) [8], 0.544; with Torsin-1A (Homo sapiens) [9], 0.388; in assay [10], 0.506. In addition, the z-score was 0.319 (inactive) in assay [2], 0.566 (inactive) in [3], -0.788 (inactive) in assay [4] and -0.398 (inactive) in [5].

Consider `CCCNC(=O)[C@@H]1c2ccccc2C(=O)N(C(C)C)[C@H]1c1ccc(CO)cc1`, for which the composite z-score in assay [1] is -0.122; in assay [6] it was -0.0547; in assay [7], 0.0658; in the assay with Torsin-1A (Homo sapiens) [8], -0.215; with Torsin-1A (Homo sapiens) [9], 0.0984; in assay [10], -0.121. For the same compound, the z-score in assay [2] was -0.0095 (inactive); in assay [3] it was -0.521 (inactive); in [4], -0.412 (inactive); in assay [5], 0.211 (inactive).

For `COC(=O)c1c(CC[C@@H](CO)NC(=O)N[C@H](Cn2cc(C3(O)CCCCC3)nn2)C(C)C)oc(C(C)=O)c1C(=O)OC`, the composite z-score is 0.359 in [1]; 1.31 in [6]; -0.0523 in assay [7]; 0.881 with Torsin-1A (Homo sapiens) [8]; 0.756 with Torsin-1A (Homo sapiens) [9]; 1.59 in assay [10]. Also, the z-score was -2.81 (inactive) in [2], -0.875 (inactive) in assay [3], 1.34 (inactive) in assay [4] and -1.13 (inactive) in assay [5].

Consider `COC(=O)[C@@]1(Cc2ccc(OC)cc2)[C@H]2c3cc(C(=O)N(C)C)n(Cc4ccc(Cl)c(C(F)(F)F)c4)c3C[C@H]2CN1C(=O)c1ccccc1`, for which the composite z-score in assay [1] is 0.758; in assay [6], 0.725; in assay [7] it was 0.515; with Torsin-1A (Homo sapiens) [8], -0.213; in the assay with Torsin-1A (Homo sapiens) [9], 0.234; in [10], -0.988. Besides, the z-score in [2] is -2.81 (inactive); in [3] it was 0.275 (inactive); in [4] it was 2.87 (inactive); in [5], 2.18 (inactive).

For `O=C1N(Cc2ccccc2)c2ccccc2[C@@H]2OC(c3ccc(OCCCO)cc3)=N[C@]12Cc1ccccc1`, the composite z-score in [1] is -0.0069; in assay [6] it was 0.89; in [7] it was -0.0332; in the assay with Torsin-1A (Homo sapiens) [8], 0.378; with Torsin-1A (Homo sapiens) [9], 0.534; in assay [10] it was 0.809. For the same compound, the z-score in assay [2] is -4.55 (inactive); in assay [3] it was -0.236 (inactive); in assay [4], 1.37 (inactive); in [5], -1.64 (inactive).

Turning to `CCOC(=O)C[C@H]1[C@H](OC(=O)c2cc3ccccc3oc2=O)[C@@H](NC(=O)Cc2ccc(OC)cc2)c2cc(OCCCO)ccc2N1C(=O)c1ccc2ccccc2n1`, the composite z-score was determined as 0.34 in [1]; 0.14 in assay [6]; 0.0275 in [7]; 0.0518 with Torsin-1A (Homo sapiens) [8]; 0.161 with Torsin-1A (Homo sapiens) [9]; 0.479 in assay [10]. Also, the z-score is 0.0642 (inactive) in assay [2], 0.177 (inactive) in assay [3], 11.5 (active) in [4] and -0.906 (inactive) in assay [5].

On to `C=C(/C(=C/C[C@H](OC(C)=O)c1cccc(OCCO)c1)c1cnc2ccccc2c1)C(C)C`, for which the composite z-score is 0.217 in assay [1]; 0.653 in [6]; 0.124 in assay [7]; 0.04 with Torsin-1A (Homo sapiens) [8]; 0.491 with Torsin-1A (Homo sapiens) [9]; 2 in [10]. For the same compound, the z-score in assay [2] was -0.262 (inactive); in assay [3], 0.424 (inactive); in [4] it was 5.97 (inactive); in [5], -0.323 (inactive).

Consider `COCCCNC(=O)[C@@]1(Cc2ccccc2N=[N+]=[N-])N=C(c2ccc(OCCCO)cc2)O[C@H]1c1ccccc1`, for which the composite z-score in assay [1] is 1.51; in [6], -0.459; in assay [7], 0.0589; with Torsin-1A (Homo sapiens) [8], 3.67; in the assay with Torsin-1A (Homo sapiens) [9], 3.61; in assay [10], 0.55. For the same compound, the z-score is -4.36 (inactive) in [2], -1.31 (inactive) in [3], 0.558 (inactive) in assay [4] and -0.472 (inactive) in assay [5].
